Drawing on PubChem BioAssay (NCATS), this text covers max response for 40 molecules.

Records with an inconclusive call do not appear.

The nature of one test: qHTS Assay for Lipid Storage Modulators (AID 1519). The conditions noted are these: Drosophila S3 cells, BODIPY lipid droplet/cell ratio, laser cytometry; measured here: cell count channel max response; cells loaded with oleic acid. In short, it runs like this:
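Cells seeded at 5,000 per well were treated with compounds over a concentration series and loaded with oleic acid (400 uM, as added). Lipid droplet fluorescence (488 nm excitation, 500-530 nm channel) was read by laser-scanning cytometry and normalized to 20 uM Triacsin C.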
On to `COc1cc2cc[n+]3cc4c(OC)c(OC)ccc4cc3c2cc1OC`, for which the max response was found to be 22.9%.
Consider `COc1cc(-c2cc(=O)c3c(O)c(OC)c(OC)c(OC)c3o2)cc(OC)c1OC`, for which the max response came out at 5.14%.
`CC1(C)CC2C1CCC1(C)OC2(C)CCC1O` (stereo not given): the max response stood at 12.1%.
Consider `O=C(CCc1ccc(O)cc1)c1c(O)cc(O)cc1O[C@H]1OC(CO)C(O)C(O)C1O` (stereo not given in full), for which the max response came out at 25.3%.
Still for that read-out and setting: for `CC1(C)C[C@@H]2C(=O)CCC3O[C@@]3(C)CCC21` (stereo not given in full) the value was 20.7%; for `CC(=O)OC1CC(OC(C)=O)[C@]2(C)C(CC(=O)[C@]3(C)C2CC[C@@]2(C)C(C(=O)O)OC(=O)C4OC423)C1(C)C` (stereo not given in full), 10.8%; for `CC(C)=CCc1c(O)cc2oc(C)cc(=O)c2c1O`, -3.81%.
As for `COc1ccc2c(=O)c(CC(=O)O)coc2c1`, the max response turned out to be 9.56%.
For the molecule `CC(CCC(=O)O)C1CCC2C3CC[C@H]4CC(O)CC[C@@]4(C)C3CC(O)[C@]12C` (stereo not given in full), the max response was -1.9%.
The same measure, in the same setting: for `CC1(C)OC2CC3C4CC(F)C5=CC(=O)C=C[C@@]5(C)[C@@]4(F)C(O)C[C@@]3(C)[C@]2(C(=O)CO)O1` (stereo not given in full) the value was 10.6%; for `C=C1C(=O)OC2CC1C(OC(C)=O)CC(C)=CCCC(C)=CCC[C@@]2(C)O` (stereo not given in full), 10.1%.
`Oc1ccc(C2Oc3cc(O)cc(O)c3CC2O)cc1` (stereo not given): the max response is -6.15%.
Take `O=c1cc(-c2ccc(O)cc2)oc2cc(O)ccc12`: the max response is -4.61%.
Still for that read-out and setting: then `S=c1ccss1`, with 5.82%.
Same read-out and setting: for `COC(=O)CC1C(C)(C)C2(O)OC34CC2C(=O)[C@@]1(C)C3CC[C@]1(C)C4=CC(=O)OC1c1ccoc1` (stereo not given in full) the value was -0.136%.
The same measure, in the same setting: for `COc1ccc(C(=O)c2ccc(O)cc2)c(O)c1O` the value was 2.91%; for `COc1cccc(O)c1O`, 9.09%.
In the case of `O=C(/C=C/c1ccccc1)c1ccc(O)cc1`, the max response is -2.42%.
Same read-out and setting: for `CCOC(=O)c1c(C)cc(O)c(C=O)c1O` the value was -4.41%; for `COc1ccc(-c2coc3c(O)c(OC)ccc3c2=O)cc1`, 25.3%.
On the same count and under the same terms, for `CC1(C)OC2CC3C4CCC5=CC(=O)C=C[C@@]5(C)[C@]4(F)C(O)C[C@@]3(C)[C@]2(C(=O)CO)O1` (stereo not given in full) the value was -0.616%.
Still for that read-out and setting: for `COC(=O)/C(C)=C/CC12OC(C)(C)C3CC(C=C4C(=O)c5cc6c(c(CCC(C)(C)Cl)c5OC431)OC1(C)CCC(=C(C)C)C6C1)C2=O` (stereo not given) the value was 7.63%; for `CC(N)C(O)c1cccc(O)c1` (stereo not given), 6.62%.
`CC(=O)OCC1OC(n2c(Br)nc3c(=O)[nH]c(N)nc32)C(OC(C)=O)C1OC(C)=O` (stereo not given): the max response came out at 9.1%.
Same read-out and setting: for `C[C@]12CCC3c4ccc(OC(=O)c5ccccc5)cc4CCC3C1CCC2=O` (stereo not given in full) the value was 14.4%.
Consider `CCOC(=O)CCC(=O)O[C@H]1C(O[C@@H]2C(C)[C@H](O[C@H]3C[C@@](C)(OC)C(O)C(C)O3)C(C)C(=O)OC(CC)[C@@](C)(O)C(O)[C@H](C)C(=O)C(C)C[C@]2(C)O)OC(C)CC1N(C)C` (stereo not given in full), for which the max response was found to be 3.86%.
Same read-out and setting: then `CC1(C)C(=O)C2C[C@]3(O)C4=CC(=O)OC(c5ccoc5)[C@]4(C)CCC3[C@](C)(C2=O)C1CC(=O)O` (stereo not given in full), with 1.91%; and `COc1cc(OC)c(C(C)=O)c(O)c1C`, with 5.25%.
Regarding `CC(=O)OC1CC2C(C)(C)C(=O)[C@@H]3OC3[C@@]2(C)C2CC[C@]3(C)C(=CC(=O)OC3c3ccoc3)[C@]12C` (stereo not given in full), the max response stood at 18.2%.
Regarding `CC1(C)CCC2(C(=O)O)CC[C@]3(C)C(=CCC4[C@]5(C)CCC(O)C(C)(C)C5C(O)C[C@]43C)C2C1` (stereo not given in full), the max response worked out at 9.57%.
The same measure, in the same setting: then `CC1(C)CC2/C(CO)=C/C=C/[C@](C)(O)CC[C@]21O` (stereo not given in full), with 22.8%; and `COc1c(O)cc2c(-c3ccccc3)cc(=O)oc2c1OC`, with 6.33%; and `COC(=O)CC1C(C)(C)C(OC(C)=O)C2CC3=C4CC(=O)OC(c5ccoc5)[C@]4(C)CCC3[C@@]1(C)C2=O` (stereo not given in full), with 14.6%.
As to `Oc1ccc2c(c1)OC(c1ccc(O)c(O)c1)C(O)C2` (stereo not given), the max response is -5.73%.
In the case of `C#C[C@]1(O)CCC2C3CCC4=Cc5oncc5C[C@@]4(C)C3CC[C@@]21C` (stereo not given in full), the max response came to 9.5%.
Turning to `CC(=O)OC1CC2C(C)(C)C=CC(=O)[C@@]2(C)C2CC[C@@]3(C)C(c4ccoc4)OC(=O)C4OC43[C@]12C` (stereo not given in full), the max response is -8.35%.
The same measure, in the same setting: for `CC(=O)OCC(=O)[C@@]12OC(C)(C)OC1CC1C3CC(F)C4=CC(=O)C=C[C@@]4(C)[C@@]3(F)C(O)C[C@]12C` (stereo not given in full) the value was 3.91%; for `CC1(C)CCCC2(C)C3C(O)CC2(C)C(O)C31` (stereo not given), -2.66%; for `C=C1C[C@@]23C[C@@]1(O)CCC2[C@@]12C=CC(O)[C@](C)(C(=O)O1)C2C3C(=O)O` (stereo not given in full), 6.93%.
On the same count and under the same terms, then `CC(Oc1ccccc1)C(=O)NC1C(=O)N2C(C(=O)O)C(C)(C)S[C@@H]12` (stereo not given in full), with 11.7%.

Still in this test, the particulars now being: Drosophila S3 cells, BODIPY lipid droplet/cell ratio, laser cytometry; measured here: lipid channel max response; cells loaded with oleic acid.
Regarding `COc1cc2cc[n+]3cc4c(OC)c(OC)ccc4cc3c2cc1OC`, the max response was found to be 39.6%.
For the molecule `COc1cc(-c2cc(=O)c3c(O)c(OC)c(OC)c(OC)c3o2)cc(OC)c1OC`, the max response was 8.84%.
Same read-out and setting: for `CC1(C)CC2C1CCC1(C)OC2(C)CCC1O` (stereo not given) the value was 15.9%.
Same read-out and setting: then `O=C(CCc1ccc(O)cc1)c1c(O)cc(O)cc1O[C@H]1OC(CO)C(O)C(O)C1O` (stereo not given in full), with 27.2%; and `CC1(C)C[C@@H]2C(=O)CCC3O[C@@]3(C)CCC21` (stereo not given in full), with 26.4%; and `CC(=O)OC1CC(OC(C)=O)[C@]2(C)C(CC(=O)[C@]3(C)C2CC[C@@]2(C)C(C(=O)O)OC(=O)C4OC423)C1(C)C` (stereo not given in full), with 15.4%.
As to `CC(C)=CCc1c(O)cc2oc(C)cc(=O)c2c1O`, the max response was -0.981%.
The same measure, in the same setting: then `COc1ccc2c(=O)c(CC(=O)O)coc2c1`, with 14.8%.
Regarding `CC(CCC(=O)O)C1CCC2C3CC[C@H]4CC(O)CC[C@@]4(C)C3CC(O)[C@]12C` (stereo not given in full), the max response worked out at 10.5%.
As for `CC1(C)OC2CC3C4CC(F)C5=CC(=O)C=C[C@@]5(C)[C@@]4(F)C(O)C[C@@]3(C)[C@]2(C(=O)CO)O1` (stereo not given in full), the max response stood at 16.5%.
Same read-out and setting: for `C=C1C(=O)OC2CC1C(OC(C)=O)CC(C)=CCCC(C)=CCC[C@@]2(C)O` (stereo not given in full) the value was 14.3%; for `Oc1ccc(C2Oc3cc(O)cc(O)c3CC2O)cc1` (stereo not given), 20.5%; for `O=c1cc(-c2ccc(O)cc2)oc2cc(O)ccc12`, 5.18%.
For the molecule `S=c1ccss1`, the max response was 13.7%.
With `COC(=O)CC1C(C)(C)C2(O)OC34CC2C(=O)[C@@]1(C)C3CC[C@]1(C)C4=CC(=O)OC1c1ccoc1` (stereo not given in full), the max response is 8.19%.
Take `COc1ccc(C(=O)c2ccc(O)cc2)c(O)c1O`: the max response worked out at 8.25%.
The same measure, in the same setting: for `COc1cccc(O)c1O` the value was 20.7%; for `O=C(/C=C/c1ccccc1)c1ccc(O)cc1`, 2.04%.
Take `CCOC(=O)c1c(C)cc(O)c(C=O)c1O`: the max response amounted to 3.24%.
On to `COc1ccc(-c2coc3c(O)c(OC)ccc3c2=O)cc1`, for which the max response came out at 28.5%.
With `CC1(C)OC2CC3C4CCC5=CC(=O)C=C[C@@]5(C)[C@]4(F)C(O)C[C@@]3(C)[C@]2(C(=O)CO)O1` (stereo not given in full), the max response is -3.49%.
`COC(=O)/C(C)=C/CC12OC(C)(C)C3CC(C=C4C(=O)c5cc6c(c(CCC(C)(C)Cl)c5OC431)OC1(C)CCC(=C(C)C)C6C1)C2=O` (stereo not given): the max response came to 20.5%.
Same read-out and setting: then `CC(N)C(O)c1cccc(O)c1` (stereo not given), with 19.6%; and `CC(=O)OCC1OC(n2c(Br)nc3c(=O)[nH]c(N)nc32)C(OC(C)=O)C1OC(C)=O` (stereo not given), with 10.5%; and `C[C@]12CCC3c4ccc(OC(=O)c5ccccc5)cc4CCC3C1CCC2=O` (stereo not given in full), with 28.4%.
With `CCOC(=O)CCC(=O)O[C@H]1C(O[C@@H]2C(C)[C@H](O[C@H]3C[C@@](C)(OC)C(O)C(C)O3)C(C)C(=O)OC(CC)[C@@](C)(O)C(O)[C@H](C)C(=O)C(C)C[C@]2(C)O)OC(C)CC1N(C)C` (stereo not given in full), the max response stood at 3.45%.
Consider `CC1(C)C(=O)C2C[C@]3(O)C4=CC(=O)OC(c5ccoc5)[C@]4(C)CCC3[C@](C)(C2=O)C1CC(=O)O` (stereo not given in full), for which the max response is 6.28%.
As to `COc1cc(OC)c(C(C)=O)c(O)c1C`, the max response was 27.6%.
The same measure, in the same setting: then `CC(=O)OC1CC2C(C)(C)C(=O)[C@@H]3OC3[C@@]2(C)C2CC[C@]3(C)C(=CC(=O)OC3c3ccoc3)[C@]12C` (stereo not given in full), with 25.7%.
Regarding `CC1(C)CCC2(C(=O)O)CC[C@]3(C)C(=CCC4[C@]5(C)CCC(O)C(C)(C)C5C(O)C[C@]43C)C2C1` (stereo not given in full), the max response amounted to 24.8%.
For the molecule `CC1(C)CC2/C(CO)=C/C=C/[C@](C)(O)CC[C@]21O` (stereo not given in full), the max response amounted to 29.9%.
Still for that read-out and setting: then `COc1c(O)cc2c(-c3ccccc3)cc(=O)oc2c1OC`, with 14.2%; and `COC(=O)CC1C(C)(C)C(OC(C)=O)C2CC3=C4CC(=O)OC(c5ccoc5)[C@]4(C)CCC3[C@@]1(C)C2=O` (stereo not given in full), with 10%.
As for `Oc1ccc2c(c1)OC(c1ccc(O)c(O)c1)C(O)C2` (stereo not given), the max response stood at 1.34%.
Same read-out and setting: for `C#C[C@]1(O)CCC2C3CCC4=Cc5oncc5C[C@@]4(C)C3CC[C@@]21C` (stereo not given in full) the value was 21.9%; for `CC(=O)OC1CC2C(C)(C)C=CC(=O)[C@@]2(C)C2CC[C@@]3(C)C(c4ccoc4)OC(=O)C4OC43[C@]12C` (stereo not given in full), -1.42%.
Still for that read-out and setting: then `CC(=O)OCC(=O)[C@@]12OC(C)(C)OC1CC1C3CC(F)C4=CC(=O)C=C[C@@]4(C)[C@@]3(F)C(O)C[C@]12C` (stereo not given in full), with 12.9%; and `CC1(C)CCCC2(C)C3C(O)CC2(C)C(O)C31` (stereo not given), with -0.711%; and `C=C1C[C@@]23C[C@@]1(O)CCC2[C@@]12C=CC(O)[C@](C)(C(=O)O1)C2C3C(=O)O` (stereo not given in full), with 10.6%.
The same measure, in the same setting: for `CC(Oc1ccccc1)C(=O)NC1C(=O)N2C(C(=O)O)C(C)(C)S[C@@H]12` (stereo not given in full) the value was 21.7%.
